The results in this text go back to paper PMC7862700, “An all-to-all approach to the identification of sequence-specific readers for epigenetic DNA modifications on cytosine”.

Assay in all cases: DAPPL (digital affinity profiling via proximity ligation, sequencing); 10 mM Tris-HCl pH 7.5, 50 mM NaCl, 1 mM DTT, 4% glycerol, room temperature, 30 min; GST-TFs on glutathione beads, 16-mer random dsDNA library, 0.1% formaldehyde crosslink after washing; high values mean tight binding
One assay addresses T1, FEV (Homo sapiens, UniProt Q99581 1-238).
T1 sequence: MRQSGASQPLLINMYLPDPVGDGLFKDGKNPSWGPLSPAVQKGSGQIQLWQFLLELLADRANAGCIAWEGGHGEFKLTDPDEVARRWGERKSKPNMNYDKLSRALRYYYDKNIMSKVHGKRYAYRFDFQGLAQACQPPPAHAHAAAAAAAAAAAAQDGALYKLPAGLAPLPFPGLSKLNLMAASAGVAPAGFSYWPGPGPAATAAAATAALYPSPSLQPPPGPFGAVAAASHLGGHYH
To be noted: protein: recombinant; tags: N-terminal GST; dsDNA, one strand shown. The procedure, abridged:
(§1)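 Human transcription factors carrying a GST fusion were produced in yeast, bound to glutathione beads, tagged with DNA barcodes and pooled together with a tag-only sample. Each pool was held with 200 nmole of a random double-stranded 16-mer DNA library in Tris/NaCl/DTT/glycerol buffer for 30 min at room temperature, then washed, crosslinked in 0.1% formaldehyde, proximity-ligated with BsaI/T4 ligase (1 h, 37 °C), PCR-amplified and sequenced on an Illumina NextSeq500. Binding signal is the read frequency of each hexamer for a given factor divided by its frequency in the tag-only sample.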

The target in a further assay is ETV5 (Homo sapiens, UniProt P41161 1-510). Particulars: protein: recombinant; tags: N-terminal GST; dsDNA, one strand shown. In a few lines: as §1
Sequence of ETV5 (P41161 whole entry): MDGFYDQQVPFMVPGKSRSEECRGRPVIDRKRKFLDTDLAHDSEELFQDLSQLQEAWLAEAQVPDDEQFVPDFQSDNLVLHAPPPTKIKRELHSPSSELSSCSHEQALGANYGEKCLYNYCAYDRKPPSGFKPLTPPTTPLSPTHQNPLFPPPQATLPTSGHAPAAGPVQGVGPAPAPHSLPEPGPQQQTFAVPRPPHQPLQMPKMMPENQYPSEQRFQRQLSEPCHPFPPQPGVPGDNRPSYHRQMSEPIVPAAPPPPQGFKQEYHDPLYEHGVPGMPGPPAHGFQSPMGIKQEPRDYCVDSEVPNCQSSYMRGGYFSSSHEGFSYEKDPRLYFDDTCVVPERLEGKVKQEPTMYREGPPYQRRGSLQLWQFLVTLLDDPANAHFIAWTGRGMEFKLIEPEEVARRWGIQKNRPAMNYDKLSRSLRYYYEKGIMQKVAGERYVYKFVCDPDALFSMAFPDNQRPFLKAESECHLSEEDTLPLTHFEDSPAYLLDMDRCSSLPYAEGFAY
The next assay concerns the target HSF1 (Homo sapiens, UniProt Q00613 1-529). Particulars: protein: recombinant; tags: N-terminal GST; chain copies: 3; dsDNA, one strand shown. The procedure, abridged:
as §1

The target in a further assay is T2, SPIC (Homo sapiens, UniProt Q8N5J4 1-248).
T2 sequence: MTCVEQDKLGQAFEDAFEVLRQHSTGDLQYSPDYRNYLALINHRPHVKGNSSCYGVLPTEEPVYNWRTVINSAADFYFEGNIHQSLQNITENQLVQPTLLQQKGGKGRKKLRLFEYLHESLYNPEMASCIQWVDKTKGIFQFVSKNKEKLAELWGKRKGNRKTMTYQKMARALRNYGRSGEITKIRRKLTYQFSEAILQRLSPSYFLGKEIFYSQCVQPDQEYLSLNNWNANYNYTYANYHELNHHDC
Particulars: protein: recombinant; tags: N-terminal GST; dsDNA, one strand shown. The procedure, abridged: as §1

In the next assay the target is ELF4 (Homo sapiens, UniProt Q99607 1-663). Particulars: protein: recombinant; tags: N-terminal GST; dsDNA, one strand shown. In a few lines:
as §1

The target in the next assay is T3, ELK4 (Homo sapiens, UniProt P28324-2 1-405).
T3 sequence: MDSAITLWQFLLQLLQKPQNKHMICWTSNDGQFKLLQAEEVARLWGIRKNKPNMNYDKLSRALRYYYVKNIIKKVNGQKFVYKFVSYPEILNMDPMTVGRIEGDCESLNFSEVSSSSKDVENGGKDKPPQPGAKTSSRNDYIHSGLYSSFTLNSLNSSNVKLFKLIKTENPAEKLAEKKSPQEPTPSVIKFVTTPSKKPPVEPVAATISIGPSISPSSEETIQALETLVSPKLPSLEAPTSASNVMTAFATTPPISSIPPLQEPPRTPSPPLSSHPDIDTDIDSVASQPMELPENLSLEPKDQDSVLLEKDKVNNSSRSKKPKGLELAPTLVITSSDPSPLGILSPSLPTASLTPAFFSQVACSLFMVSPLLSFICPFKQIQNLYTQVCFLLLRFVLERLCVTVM
To be noted: protein: recombinant; tags: N-terminal GST; dsDNA, one strand shown. The procedure, abridged:
as §1

A further assay addresses T4, ETV2 (Homo sapiens, UniProt O00321 1-342).
T4 sequence: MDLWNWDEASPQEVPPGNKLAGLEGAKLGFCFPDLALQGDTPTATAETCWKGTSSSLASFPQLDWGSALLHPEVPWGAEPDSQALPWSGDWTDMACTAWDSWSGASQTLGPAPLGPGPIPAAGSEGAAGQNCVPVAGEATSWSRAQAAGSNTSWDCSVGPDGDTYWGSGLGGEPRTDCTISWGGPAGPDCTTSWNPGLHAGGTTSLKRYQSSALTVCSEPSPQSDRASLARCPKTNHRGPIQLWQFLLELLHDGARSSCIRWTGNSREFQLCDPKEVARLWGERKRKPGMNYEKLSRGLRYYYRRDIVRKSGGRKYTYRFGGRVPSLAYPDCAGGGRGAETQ
Particulars: protein: recombinant; tags: N-terminal GST; dsDNA, one strand shown. The procedure, abridged:
as §1

For another assay, the target named is T5, ELF3 (Homo sapiens, UniProt P78545 1-371).
T5 sequence: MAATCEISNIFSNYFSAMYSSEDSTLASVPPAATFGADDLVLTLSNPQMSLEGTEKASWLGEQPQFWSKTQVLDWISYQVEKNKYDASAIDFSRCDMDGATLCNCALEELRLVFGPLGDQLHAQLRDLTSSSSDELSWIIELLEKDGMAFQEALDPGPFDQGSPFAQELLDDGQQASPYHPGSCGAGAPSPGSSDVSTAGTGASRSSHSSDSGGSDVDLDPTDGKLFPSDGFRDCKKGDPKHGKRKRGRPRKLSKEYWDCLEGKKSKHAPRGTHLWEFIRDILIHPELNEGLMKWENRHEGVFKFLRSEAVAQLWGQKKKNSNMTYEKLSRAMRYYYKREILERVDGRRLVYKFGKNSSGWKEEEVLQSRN
To be noted: protein: recombinant; tags: N-terminal GST; dsDNA, one strand shown. The procedure, abridged: as §1

For a further assay, the target named is CRX (Homo sapiens, UniProt O43186 1-299). Particulars: protein: recombinant; tags: N-terminal GST; dsDNA, one strand shown. The procedure, abridged:
as §1

The next assay deals with ETV1 (Homo sapiens, UniProt P50549 1-477). Particulars: protein: recombinant; tags: N-terminal GST; dsDNA, one strand shown. The procedure, abridged: as §1
Sequence of ETV1 (P50549 whole entry): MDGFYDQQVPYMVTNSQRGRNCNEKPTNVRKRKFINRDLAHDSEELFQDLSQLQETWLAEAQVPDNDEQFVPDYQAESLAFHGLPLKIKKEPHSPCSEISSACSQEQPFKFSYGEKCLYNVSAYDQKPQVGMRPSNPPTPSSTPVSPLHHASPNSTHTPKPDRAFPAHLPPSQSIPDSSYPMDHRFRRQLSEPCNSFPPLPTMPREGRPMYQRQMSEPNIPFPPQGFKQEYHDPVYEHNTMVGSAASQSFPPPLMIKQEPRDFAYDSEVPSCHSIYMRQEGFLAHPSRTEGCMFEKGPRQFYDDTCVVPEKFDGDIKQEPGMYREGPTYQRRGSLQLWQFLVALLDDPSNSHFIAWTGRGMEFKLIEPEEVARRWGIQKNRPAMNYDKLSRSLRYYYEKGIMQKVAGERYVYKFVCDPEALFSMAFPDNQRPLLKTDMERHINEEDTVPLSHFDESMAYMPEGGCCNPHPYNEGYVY
A further assay addresses T6, ERF (Homo sapiens, UniProt P50548 1-548).
T6 sequence: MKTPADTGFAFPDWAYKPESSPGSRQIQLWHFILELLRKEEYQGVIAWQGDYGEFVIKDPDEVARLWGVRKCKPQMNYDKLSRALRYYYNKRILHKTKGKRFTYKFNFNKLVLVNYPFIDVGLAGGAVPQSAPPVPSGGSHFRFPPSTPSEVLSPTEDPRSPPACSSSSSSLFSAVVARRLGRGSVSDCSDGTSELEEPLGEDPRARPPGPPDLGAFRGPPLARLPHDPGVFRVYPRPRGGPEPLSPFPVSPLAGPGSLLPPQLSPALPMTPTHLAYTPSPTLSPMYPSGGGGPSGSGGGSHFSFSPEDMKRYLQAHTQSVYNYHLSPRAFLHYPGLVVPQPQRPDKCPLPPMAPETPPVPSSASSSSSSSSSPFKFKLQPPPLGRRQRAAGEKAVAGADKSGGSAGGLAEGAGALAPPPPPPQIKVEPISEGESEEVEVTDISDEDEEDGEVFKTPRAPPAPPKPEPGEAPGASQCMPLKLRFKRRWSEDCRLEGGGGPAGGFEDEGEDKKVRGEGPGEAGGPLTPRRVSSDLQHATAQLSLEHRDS
Particulars: protein: recombinant; tags: N-terminal GST; dsDNA, one strand shown. The procedure, abridged: as §1

The target of another assay is T7, ETV3L (Homo sapiens, UniProt Q6ZN32 1-361).
T7 sequence: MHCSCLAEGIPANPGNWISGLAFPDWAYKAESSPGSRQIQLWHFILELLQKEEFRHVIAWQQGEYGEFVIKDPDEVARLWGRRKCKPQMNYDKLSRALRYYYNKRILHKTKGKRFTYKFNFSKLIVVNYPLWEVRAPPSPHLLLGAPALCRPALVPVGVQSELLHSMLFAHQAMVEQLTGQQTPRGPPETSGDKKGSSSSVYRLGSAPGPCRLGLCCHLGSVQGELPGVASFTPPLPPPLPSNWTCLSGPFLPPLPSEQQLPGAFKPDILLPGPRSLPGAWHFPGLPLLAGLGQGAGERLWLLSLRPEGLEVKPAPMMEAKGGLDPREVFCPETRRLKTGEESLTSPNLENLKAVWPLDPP
To be noted: protein: recombinant; tags: N-terminal GST; dsDNA, one strand shown. In a few lines: as §1

A further assay concerns the target T8, ETS2 (Homo sapiens, UniProt P15036 1-469).
T8 sequence: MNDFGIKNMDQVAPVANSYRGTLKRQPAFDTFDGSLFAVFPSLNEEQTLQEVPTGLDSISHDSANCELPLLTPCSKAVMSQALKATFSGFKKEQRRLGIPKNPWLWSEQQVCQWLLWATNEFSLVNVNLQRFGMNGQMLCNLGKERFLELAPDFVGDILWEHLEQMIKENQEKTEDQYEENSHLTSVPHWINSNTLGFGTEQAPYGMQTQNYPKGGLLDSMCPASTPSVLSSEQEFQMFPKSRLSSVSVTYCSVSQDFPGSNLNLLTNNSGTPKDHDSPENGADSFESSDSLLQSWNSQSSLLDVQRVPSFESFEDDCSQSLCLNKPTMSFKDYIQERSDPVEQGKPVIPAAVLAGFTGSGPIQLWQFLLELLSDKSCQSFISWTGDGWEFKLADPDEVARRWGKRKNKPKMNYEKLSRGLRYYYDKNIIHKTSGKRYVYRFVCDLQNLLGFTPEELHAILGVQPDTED
To be noted: protein: recombinant; tags: N-terminal GST; dsDNA, one strand shown. In a few lines: as §1

In a further assay the target is T9, SPDEF (Homo sapiens, UniProt O95238 1-335).
T9 sequence: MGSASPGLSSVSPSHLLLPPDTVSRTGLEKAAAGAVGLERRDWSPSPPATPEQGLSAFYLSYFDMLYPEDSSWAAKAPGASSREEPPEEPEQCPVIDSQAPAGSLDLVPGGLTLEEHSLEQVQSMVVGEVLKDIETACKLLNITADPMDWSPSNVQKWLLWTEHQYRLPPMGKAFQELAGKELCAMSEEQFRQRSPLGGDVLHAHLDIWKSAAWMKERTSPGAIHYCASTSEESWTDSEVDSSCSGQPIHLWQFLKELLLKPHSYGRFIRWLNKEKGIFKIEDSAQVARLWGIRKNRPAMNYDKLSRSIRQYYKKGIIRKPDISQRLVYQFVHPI
Particulars: protein: recombinant; tags: N-terminal GST; dsDNA, one strand shown. In a few lines: as §1

For another assay, the target named is T10, ETV7 (Homo sapiens, UniProt Q9Y603 1-341).
T10 sequence: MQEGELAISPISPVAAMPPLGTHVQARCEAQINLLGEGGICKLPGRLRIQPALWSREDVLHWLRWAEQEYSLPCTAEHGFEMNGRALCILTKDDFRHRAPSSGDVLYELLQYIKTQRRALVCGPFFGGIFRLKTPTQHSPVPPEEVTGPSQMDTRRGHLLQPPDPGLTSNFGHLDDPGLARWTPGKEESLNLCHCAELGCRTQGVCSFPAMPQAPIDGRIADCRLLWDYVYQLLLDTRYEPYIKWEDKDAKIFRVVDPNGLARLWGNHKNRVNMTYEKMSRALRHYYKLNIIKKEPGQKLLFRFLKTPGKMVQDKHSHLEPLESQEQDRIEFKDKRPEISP
Particulars: protein: recombinant; tags: N-terminal GST; dsDNA, one strand shown. The procedure, abridged:
as §1

The target in another assay is T11, ELF5 (Homo sapiens, UniProt Q9UKW6-2 1-255).
T11 sequence: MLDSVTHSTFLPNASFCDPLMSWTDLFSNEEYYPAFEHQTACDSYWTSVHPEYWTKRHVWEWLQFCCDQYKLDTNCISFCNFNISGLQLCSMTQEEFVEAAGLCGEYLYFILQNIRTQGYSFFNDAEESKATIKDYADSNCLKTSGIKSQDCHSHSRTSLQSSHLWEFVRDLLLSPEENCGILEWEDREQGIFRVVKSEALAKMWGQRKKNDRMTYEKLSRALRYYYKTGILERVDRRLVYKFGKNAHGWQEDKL
To be noted: protein: recombinant; tags: N-terminal GST; dsDNA, one strand shown. The procedure, abridged: as §1

Another assay addresses T12, ETV3 (Homo sapiens, UniProt P41162-2 1-143).
T12 sequence: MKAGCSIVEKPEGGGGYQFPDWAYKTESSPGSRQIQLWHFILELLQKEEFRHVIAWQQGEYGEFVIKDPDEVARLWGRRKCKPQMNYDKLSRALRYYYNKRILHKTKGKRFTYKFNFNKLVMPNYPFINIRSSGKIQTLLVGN
Particulars: protein: recombinant; tags: N-terminal GST; dsDNA, one strand shown. The procedure, abridged: as §1

The target of a further assay is ETV6 (Homo sapiens, UniProt P41212 1-452). Particulars: protein: recombinant; tags: N-terminal GST; dsDNA, one strand shown. The procedure, abridged:
as §1

Sequence of HSF1 (Q00613 whole entry): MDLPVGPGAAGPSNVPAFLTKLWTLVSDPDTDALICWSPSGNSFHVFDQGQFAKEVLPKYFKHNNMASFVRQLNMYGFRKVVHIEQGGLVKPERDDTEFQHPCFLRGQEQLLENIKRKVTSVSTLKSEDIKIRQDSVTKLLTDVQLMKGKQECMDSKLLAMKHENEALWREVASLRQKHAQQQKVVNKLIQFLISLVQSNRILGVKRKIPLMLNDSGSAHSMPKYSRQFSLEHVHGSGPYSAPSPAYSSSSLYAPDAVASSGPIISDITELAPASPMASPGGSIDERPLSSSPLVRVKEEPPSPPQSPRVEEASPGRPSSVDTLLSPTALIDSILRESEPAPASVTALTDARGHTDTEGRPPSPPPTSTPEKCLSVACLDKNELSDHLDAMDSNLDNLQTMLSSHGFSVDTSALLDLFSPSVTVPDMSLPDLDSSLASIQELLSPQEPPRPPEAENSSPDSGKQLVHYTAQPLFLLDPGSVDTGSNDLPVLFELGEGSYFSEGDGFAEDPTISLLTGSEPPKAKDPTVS
Sequence of ELF4 (Q99607 whole entry): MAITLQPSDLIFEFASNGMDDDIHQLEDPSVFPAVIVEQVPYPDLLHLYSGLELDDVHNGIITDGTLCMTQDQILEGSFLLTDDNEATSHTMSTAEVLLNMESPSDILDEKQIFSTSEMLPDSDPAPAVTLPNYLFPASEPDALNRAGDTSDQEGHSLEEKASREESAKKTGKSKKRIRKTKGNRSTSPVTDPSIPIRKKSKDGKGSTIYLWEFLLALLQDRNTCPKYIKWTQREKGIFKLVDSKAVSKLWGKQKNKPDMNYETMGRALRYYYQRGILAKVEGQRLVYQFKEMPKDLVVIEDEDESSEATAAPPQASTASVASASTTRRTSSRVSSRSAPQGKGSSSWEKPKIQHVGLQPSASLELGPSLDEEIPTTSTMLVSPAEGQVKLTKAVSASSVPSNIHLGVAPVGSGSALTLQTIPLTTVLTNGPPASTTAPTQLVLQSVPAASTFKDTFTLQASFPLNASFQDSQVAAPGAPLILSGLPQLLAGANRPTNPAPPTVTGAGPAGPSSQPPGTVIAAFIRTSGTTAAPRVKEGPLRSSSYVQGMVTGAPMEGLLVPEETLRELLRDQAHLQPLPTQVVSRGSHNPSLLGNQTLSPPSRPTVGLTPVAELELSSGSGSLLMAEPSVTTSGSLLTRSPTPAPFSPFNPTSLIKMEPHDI
Sequence of CRX (O43186 whole entry): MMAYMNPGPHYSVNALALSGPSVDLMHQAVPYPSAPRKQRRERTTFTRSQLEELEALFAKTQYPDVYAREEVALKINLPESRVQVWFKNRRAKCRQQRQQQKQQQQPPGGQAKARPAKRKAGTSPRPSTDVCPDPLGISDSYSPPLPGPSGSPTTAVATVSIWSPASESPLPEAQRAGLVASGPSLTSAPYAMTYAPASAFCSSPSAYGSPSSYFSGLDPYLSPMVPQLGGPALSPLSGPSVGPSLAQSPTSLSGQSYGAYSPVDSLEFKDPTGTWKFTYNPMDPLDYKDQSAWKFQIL
Sequence of ETV6 (P41212 whole entry): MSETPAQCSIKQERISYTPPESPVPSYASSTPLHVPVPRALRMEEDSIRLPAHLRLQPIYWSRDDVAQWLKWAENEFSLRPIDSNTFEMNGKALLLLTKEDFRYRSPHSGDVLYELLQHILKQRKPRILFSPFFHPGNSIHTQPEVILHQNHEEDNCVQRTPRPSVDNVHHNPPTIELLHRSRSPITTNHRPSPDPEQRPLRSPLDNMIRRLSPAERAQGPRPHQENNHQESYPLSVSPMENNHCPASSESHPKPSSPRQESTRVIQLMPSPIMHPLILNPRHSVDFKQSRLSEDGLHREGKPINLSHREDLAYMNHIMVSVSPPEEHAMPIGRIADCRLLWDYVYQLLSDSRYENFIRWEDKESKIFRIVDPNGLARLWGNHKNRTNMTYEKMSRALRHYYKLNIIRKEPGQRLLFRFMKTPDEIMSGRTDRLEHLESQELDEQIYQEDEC

On to TACGAT, for which the binding signal in the assay with FEV is 1.13 fold enrichment (6-mer frequency, TF over GST control); with ETV5, 1.12 fold enrichment (6-mer frequency, TF over GST control); with HSF1, 1.13 fold enrichment (6-mer frequency, TF over GST control); in the assay with SPIC, 1.05 fold enrichment (6-mer frequency, TF over GST control); in the assay with ELF4, 1.11 fold enrichment (6-mer frequency, TF over GST control); in the assay with ELK4, 1.14 fold enrichment (6-mer frequency, TF over GST control). The binding signal in the assay with ETV2 is 1.12 fold enrichment (6-mer frequency, TF over GST control); with ELF3, 1.11 fold enrichment (6-mer frequency, TF over GST control); with CRX, 1.37 fold enrichment (6-mer frequency, TF over GST control); in the assay with ETV1, 1.07 fold enrichment (6-mer frequency, TF over GST control); with ERF, 1.07 fold enrichment (6-mer frequency, TF over GST control); with ETV3L, 1.13 fold enrichment (6-mer frequency, TF over GST control). Further, the binding signal in the assay with ETS2 was 1.15 fold enrichment (6-mer frequency, TF over GST control); in the assay with SPDEF it was 1.11 fold enrichment (6-mer frequency, TF over GST control); with ETV7 it was 1.07 fold enrichment (6-mer frequency, TF over GST control); in the assay with ELF5, 1.03 fold enrichment (6-mer frequency, TF over GST control); with ETV3 it was 1 fold enrichment (6-mer frequency, TF over GST control); in the assay with ETV6, 1.03 fold enrichment (6-mer frequency, TF over GST control).
